In PubChem BioAssay (Tox21):
Several values for one entry are separate records, joined by “and”; a condition that tells them apart may be missing. Identical values can stand only once. Where a structure was tested more than once in an assay, its records may differ in their call. Activity calls are given as the source filed them. Unless noted, the call rests on the fitted dose curve; in most records, active means well fitted curve in the direction sought with a large enough effect in the repeat runs; inconclusive means weak or mixed curves; inactive means no such curve, though single readings can be large; an effect the other way counts as inactive or inconclusive.

How the values were obtained:
[1] = qHTS assay to identify small molecule antagonists of the glucocorticoid receptor (GR) signaling pathway - cell viability counter screen (AID 720693); further: nearly all actives have a fitted effect of over 55% in size
[2] = qHTS assay for identifying genotoxic compounds that show differential cytotoxicity against isogenic chicken DT40 cell lines with known DNA damage response pathways - wild type cell line (AID 743012); further: nearly all actives have a fitted effect of over 60% in size; further: potency means the concentration at half of the fitted maximal effect
Summary of the method: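 300 wt DT40 cells/well; cpd (DMSO) pintool-transferred after ~0.5 h at 37 C/5% CO2; 40 h incubation; CellTiter-Glo added, 30 min RT; luminescence read.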

[3] = qHTS assay for identifying genotoxic compounds that show differential cytotoxicity against isogenic chicken DT40 cell lines with known DNA damage response pathways - Rev3 mutant cell line (AID 743014); further: nearly all actives have a fitted effect of over 55% in size; further: potency means the concentration at half of the fitted maximal effect
[4] = qHTS assay for identifying genotoxic compounds that show differential cytotoxicity against isogenic chicken DT40 cell lines with known DNA damage response pathways - Rad54/Ku70 mutant cell line (AID 743015); further: nearly all actives have a fitted effect of over 60% in size; further: potency means the concentration at half of the fitted maximal effect
[5] = qHTS assay to identify small molecule antagonists of the androgen receptor (AR) signaling pathway - cell viability counter screen (AID 743033; further: nearly all actives have a fitted effect of over 45% in size)
[6] = qHTS assay to identify small molecule antagonists of the androgen receptor (AR) signaling pathway using the MDA cell line - cell viability counter screen (AID 743041; further: nearly all actives have a fitted effect of over 45% in size)
Summary of the method: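 Viability read by CellTiter-Fluor fluorescence in the same wells as the antagonist screen, added after 15.5 h of a 16 h, 37C exposure. Human breast carcinoma MDA-kb2 AR-luc cells, compounds co-dosed with agonist R1881.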

[7] = qHTS assay to identify small molecule antagonists of the thyroid receptor (TR) signaling pathway - cell viability counter screen (AID 743064); further: nearly all actives have a fitted effect of over 50% in size
Summary of the method: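 Rat GH3 pituitary tumor cells stably expressing two TR response elements driving luciferase were plated, rested 4 h, then dosed with library compounds and T3 (1 nM final). After 23.5 h at 37 °C, CellTiter-Fluor was added for 30 min and fluorescence recorded.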

[8] = qHTS assay to identify small molecule antagonists of the thyroid receptor (TR) signaling pathway (AID 743065); further: series mostly up to about 70 µM; nearly all actives have a fitted effect of over 55% in size
Summary of the method: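 Antagonism measured as loss of luciferase signal in GH3 cells stably carrying a TRE-luciferase reporter, co-treated with compound and T3 (1 nM final) for 23.5 h at 37 C. Viability was read in the same well by CellTiter-Fluor.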

[9] = system: thyroid hormone receptor (rat, GH3 cells); assay: qHTS assay to identify small molecule agonists of the thyroid receptor (TR) signaling pathway (AID 743066; calls by dose curve)
[10] = molecular target: Estrogen receptor (Homo sapiens) (UniProt P03372); assay: qHTS assay to identify small molecule antagonists of the estrogen receptor alpha (ER-alpha) signaling pathway (AID 743069; active means well fitted curve in the direction sought with a large enough effect in the signal ratio in the repeat runs, not every such curve was filed as active; inconclusive means weak or mixed curves, or effect the other way; inactive means no such curve, though single readings can be large or run the other way; the % refers to the signal ratio; further: potency means the concentration at half of the fitted maximal effect)
Estrogen receptor (Homo sapiens), sequence (P03372 whole entry, looked up): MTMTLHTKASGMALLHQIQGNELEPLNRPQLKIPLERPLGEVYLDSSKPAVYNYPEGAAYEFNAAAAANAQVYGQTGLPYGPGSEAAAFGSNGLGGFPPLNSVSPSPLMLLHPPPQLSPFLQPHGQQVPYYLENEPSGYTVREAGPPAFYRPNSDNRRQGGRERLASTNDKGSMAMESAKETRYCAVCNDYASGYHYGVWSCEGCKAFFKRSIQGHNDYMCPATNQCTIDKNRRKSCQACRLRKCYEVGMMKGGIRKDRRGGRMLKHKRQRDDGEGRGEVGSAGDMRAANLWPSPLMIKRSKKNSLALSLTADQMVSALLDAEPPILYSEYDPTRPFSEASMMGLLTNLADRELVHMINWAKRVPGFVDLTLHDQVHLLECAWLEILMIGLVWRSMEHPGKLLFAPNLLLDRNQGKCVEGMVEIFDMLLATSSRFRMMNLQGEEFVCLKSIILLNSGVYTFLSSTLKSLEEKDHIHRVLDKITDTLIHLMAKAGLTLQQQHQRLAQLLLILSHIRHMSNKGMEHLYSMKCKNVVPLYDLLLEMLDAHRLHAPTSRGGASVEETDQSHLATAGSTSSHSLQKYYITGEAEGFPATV
Summary of the method: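 Antagonist mode: compounds in DMSO were co-added with 17beta-estradiol to ER-alpha-bla HEK293 cells (2% charcoal-stripped serum) and left 18 h at 37C. Reporter inhibition was measured as FRET fluorescence after 2 h LiveBLAzer substrate at room temperature.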

[11] = qHTS assay to identify small molecule antagonists of the estrogen receptor alpha (ER-alpha) signaling pathway - cell viability counter screen (AID 743074; calls by dose curve;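 further: HEK293 cells carrying ER-alpha-UAS-bla reporter stimulated with 17beta-estradiol; nearly all actives have a fitted effect of over 45% in size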; further: potency means the concentration at half of the fitted maximal effect)
[12] = molecular target: Estrogen receptor (Homo sapiens) (UniProt P03372); assay: qHTS assay to identify small molecule agonists of the estrogen receptor alpha (ER-alpha) signaling pathway (AID 743075; calls by dose curve;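 further: HEK293 GripTite cells with ER-alpha and UAS-driven beta-lactamase reporter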)
[13] = molecular target: Estrogen receptor (Homo sapiens) (UniProt P03372); assay: qHTS assay to identify small molecule agonists of the estrogen receptor alpha (ER-alpha) signaling pathway using the BG1 cell line (AID 743079); further: nearly all actives have a fitted effect of over 20% in size; further: potency means the concentration at half of the fitted maximal effect
[14] = qHTS assay to identify small molecule antagonists of the estrogen receptor alpha (ER-alpha) signaling pathway using the BG1 cell line (AID 743080; calls by dose curve;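 further: BG1 cells stimulated with 17beta-estradiol alongside compound; series mostly up to about 70 µM; nearly all actives have a fitted effect of over 25% in size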)
Summary of the method: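 After 5 days in phenol-red-free 10% charcoal-stripped FBS medium, BG1-Luc-4E2 cells were seeded, left 24 h at 37 C, co-treated with compounds and 17beta-estradiol for 21.5 h, then assayed for viability and luciferase.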

[15] = qHTS assay to identify small molecule antagonists of the estrogen receptor alpha (ER-alpha) signaling pathway using the BG1 cell line - cell viability counter screen (AID 743081);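 further: compound given together with 17beta-estradiol as the ER stimulus; series mostly up to about 70 µM; nearly all actives have a fitted effect of over 45% in size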
Aromatase (Homo sapiens) = Aromatase (Homo sapiens) (UniProt P11511); assay: qHTS assay to identify aromatase inhibitors (AID 743083); further: series mostly up to about 70 µM; nearly all actives have a fitted effect of over 55% in size
Aromatase (Homo sapiens), sequence (P11511 whole entry, looked up): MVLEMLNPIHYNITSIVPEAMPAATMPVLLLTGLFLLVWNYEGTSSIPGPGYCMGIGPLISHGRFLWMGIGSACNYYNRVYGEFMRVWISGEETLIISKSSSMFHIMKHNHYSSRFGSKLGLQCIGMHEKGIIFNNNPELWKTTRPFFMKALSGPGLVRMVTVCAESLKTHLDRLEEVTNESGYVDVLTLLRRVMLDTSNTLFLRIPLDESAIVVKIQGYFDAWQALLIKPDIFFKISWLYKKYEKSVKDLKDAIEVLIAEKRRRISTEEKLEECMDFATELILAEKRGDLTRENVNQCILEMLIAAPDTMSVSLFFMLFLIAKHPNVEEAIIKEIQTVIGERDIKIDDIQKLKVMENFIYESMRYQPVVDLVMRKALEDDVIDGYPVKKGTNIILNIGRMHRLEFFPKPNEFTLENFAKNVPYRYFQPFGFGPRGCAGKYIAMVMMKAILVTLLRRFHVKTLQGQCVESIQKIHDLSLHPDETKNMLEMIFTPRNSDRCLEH

[16] = molecular target: Androgen receptor (Homo sapiens) (UniProt P10275); assay: qHTS assay to identify small molecule agonists of the androgen receptor (AR) signaling pathway (AID 743036; active means well fitted activation curve with a large enough effect in the signal ratio in the repeat runs, with a control signal flat, not every such curve was filed as active; inconclusive means weak or mixed curves, or effect the other way; inactive means no such curve, though single readings can be large or run the other way; the % refers to the signal ratio)
Androgen receptor (Homo sapiens), sequence (P10275 whole entry, looked up): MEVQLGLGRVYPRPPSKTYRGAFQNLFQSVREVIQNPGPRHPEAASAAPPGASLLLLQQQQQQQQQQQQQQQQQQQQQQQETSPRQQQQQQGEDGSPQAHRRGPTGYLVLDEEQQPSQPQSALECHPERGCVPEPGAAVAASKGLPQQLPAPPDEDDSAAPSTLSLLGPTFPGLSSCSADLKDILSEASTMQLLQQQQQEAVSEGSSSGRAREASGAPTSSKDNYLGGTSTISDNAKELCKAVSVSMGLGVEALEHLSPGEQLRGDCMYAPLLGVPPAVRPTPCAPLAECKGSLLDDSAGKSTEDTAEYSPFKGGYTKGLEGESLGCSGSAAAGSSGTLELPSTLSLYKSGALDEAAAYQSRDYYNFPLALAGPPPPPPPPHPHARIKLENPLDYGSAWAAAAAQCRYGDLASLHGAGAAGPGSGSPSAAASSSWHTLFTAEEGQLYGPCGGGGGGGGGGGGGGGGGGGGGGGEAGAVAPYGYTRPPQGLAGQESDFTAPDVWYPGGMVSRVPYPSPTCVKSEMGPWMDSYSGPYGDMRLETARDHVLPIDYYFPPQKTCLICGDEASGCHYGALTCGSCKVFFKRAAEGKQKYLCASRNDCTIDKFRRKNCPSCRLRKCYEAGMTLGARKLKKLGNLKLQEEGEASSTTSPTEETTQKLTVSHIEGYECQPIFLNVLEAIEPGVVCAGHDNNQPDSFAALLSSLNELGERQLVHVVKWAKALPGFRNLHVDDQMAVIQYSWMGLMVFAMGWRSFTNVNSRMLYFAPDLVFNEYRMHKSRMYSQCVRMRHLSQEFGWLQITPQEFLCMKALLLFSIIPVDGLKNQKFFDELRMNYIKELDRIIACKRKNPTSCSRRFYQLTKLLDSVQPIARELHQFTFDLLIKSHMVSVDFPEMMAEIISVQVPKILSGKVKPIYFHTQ
Summary of the method: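 Quantitative HTS of the Tox21 10K library in HEK293 cells bearing a stably integrated UAS-controlled beta-lactamase reporter. Compound exposure lasted 16 h at 37C. Reporter activity was detected by FRET substrate fluorescence after 2 h at room temperature.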

[17] = molecular target: Androgen receptor (Homo sapiens) (UniProt P10275); assay: qHTS assay to identify small molecule agonists of the androgen receptor (AR) signaling pathway using the MDA cell line (AID 743040; further: nearly all actives have a fitted effect of over 20% in size)
Summary of the method: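 Luciferase agonist assay: 16 h compound exposure at 37C without CO2 in MDA-kb2 AR-luc cells, whose MMTV promoter responds to both AR and GR. Luminescence measured after 30 min room-temperature incubation with ONE-Glo.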

[18] = molecular target: Androgen receptor (Homo sapiens) (UniProt P10275); assay: qHTS assay to identify small molecule antagonists of the androgen receptor (AR) signaling pathway using the MDA cell line (AID 743042; further: nearly all actives have a fitted effect of over 55% in size)
Summary of the method: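 Antagonist mode: compounds plus R1881 agonist added to MDA-kb2 AR-luc cells, incubated 16 h at 37C. Luciferase reporter luminescence quantified, with multiplexed CellTiter-Fluor readout for cell viability.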

[19] = molecular target: Androgen receptor (Homo sapiens) (UniProt P10275); assay: qHTS assay to identify small molecule antagonists of the androgen receptor (AR) signaling pathway (AID 743035; active means well fitted inhibition curve with a large enough effect in the signal ratio in the repeat runs, not every such curve was filed as active; inconclusive means weak or mixed curves, or effect the other way; inactive means no such curve, though single readings can be large or run the other way; the % refers to the signal ratio)
Summary of the method: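 In this cell-based reporter screen, compounds were tested in concentration series against R1881-activated HEK293 cells expressing beta-lactamase under UAS control; after 16 h at 37C, FRET substrate was added and fluorescence read 2 h later.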

Measured: Potency

C1CN2CCN1CC2
inactive and 4.36 µM (active): [11]
not listed: [16] | [17] | [18] | [19]
inactive: all other assays above

O=NN1CCCC1
not listed: [16] | [17] | [18] | [19]
inactive: all other assays above

Cc1ccc([N+](=O)[O-])cc1C
not listed: [16] | [17] | [18] | [19]
inactive: all other assays above

NCCc1ccc(O)cc1
inactive and 68 µM (active): [13]
not listed: [16] | [17] | [18] | [19]
inactive: all other assays above

CCNc1nc(NC(C)C)nc(SC)n1
active: [3] 61.1 µM | [4] 61.1 µM
inactive and 61.1 µM (active): [2]
not listed: [10] | [12] | [13] | [14] | [19]
inactive: all other assays above

CC(C#N)CCC#N (centres undefined)
not listed: [16] | [17] | [18] | [19]
inactive: all other assays above

CCCCN(CC)C(=O)SCCC
inactive: all assays above

C1CC2OC2CC1C1CO1 (centres undefined)
not listed: [16] | [17] | [18] | [19]
inactive: all other assays above

CCC12COCN1COC2
not listed: [16] | [17] | [18] | [19]
inactive: all other assays above

c1ccc(-c2ccccc2)cc1
inactive: all assays above

Nc1ccc(Br)cc1
active: [10] 3.47 µM [inconclusive]
not listed: [16] | [17] | [18] | [19]
inactive: all other assays above

CCC[CH2][Sn]([Cl])([Cl])[Cl]
not listed: [16] | [17] | [18] | [19]
inactive: all other assays above

CC(C)N1C(=O)c2ccccc2NS1(=O)=O
not listed: [16] | [17] | [18] | [19]
inactive: all other assays above

O=C1CCCN1
inactive and 48.6 µM (active): [13]
not listed: [16] | [17] | [18] | [19]
inactive: all other assays above

O=C(NC(=O)c1c(F)cccc1F)Nc1cc(Cl)c(OC(F)(F)C(F)C(F)(F)F)cc1Cl (centres undefined)
active: [2] 3.35 µM | [3] 4.22 µM | [4] 5.96 µM and 21.7 µM
not listed: [18]
inactive: all other assays above

CCCN(CCC)c1c([N+](=O)[O-])cc(C(F)(F)F)cc1[N+](=O)[O-]
not listed: [7] | [8]
inactive: all other assays above

CCCN(CCC)N=O
not listed: [16] | [17] | [18] | [19]
inactive: all other assays above
